Only some compounds are listed: those with a hit (about 1.2% of all), similar ones and a draw of the others.
PriA SSB inh: K. pneumoniae PriA-SSBct interaction inhibition; AID 1272365; AlphaScreen SSBct-PriA binding, biotinylated peptide; 430,000 tested, 0.6% active; inhibition, % at 33 µM; in the data active = inhibition mostly above about 37%, no sharp cut-off; inactive = mostly below about 20%;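 note: plate controls were negative control peptide for no effect and reference peptide for full effect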
UGM FP inh: blocks M. tuberculosis UGM enzyme. purified UGM, fluorescence polarization probe displacement. inhibition, % at 10 µM. 320,000 tested, 0.06% active. AID 504406; in the data active = inhibition above about 10%, passing the limit was not always enough
PrP UTR inh: inhibition of PrP 5' UTR reporter expression | cell-based PrP 5' UTR mRNA reporter, plate reader | inhibition, % (concentration not given with the values) | 340,000 tested, 0.35% active; in the data active = inhibition above about 52%; note: 0 = median of the neutral control wells
FadD28 FP inh: inhibitors of Mycobacterium tuberculosis FadD28 bisubstrate binding. FadD28 bisubstrate probe binding, fluorescence polarization. inhibition, % at 12.5 µM. 360,000 tested, 0.22% active; in the data active = inhibition above about 8.5%, passing the limit was not always enough
PrPC surface inh: reduces human prion protein on the cell surface | P04156 | cell surface PrPC, TR-FRET read-out | inhibition, % at 13.8 µM | 370,000 tested, 0.43% active; in the data active = inhibition above about 24%; note: 0% = median of the test wells and 100% = reference compound wells
Rv3671c protease: inhibitors of M. tuberculosis serine protease Rv3671c | P9WHR9 | inhibition, % at 5.96 µM | 320,000 tested, 0.048% active | AID 2606; in the data active = inhibition above about 38%;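 note: extracellular domain of Rv3671c used as enzyme; 0% = enzyme with DMSO and 100% = no enzyme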
Target sequence (P9WHR9 whole entry, looked up, the tested form may be a part): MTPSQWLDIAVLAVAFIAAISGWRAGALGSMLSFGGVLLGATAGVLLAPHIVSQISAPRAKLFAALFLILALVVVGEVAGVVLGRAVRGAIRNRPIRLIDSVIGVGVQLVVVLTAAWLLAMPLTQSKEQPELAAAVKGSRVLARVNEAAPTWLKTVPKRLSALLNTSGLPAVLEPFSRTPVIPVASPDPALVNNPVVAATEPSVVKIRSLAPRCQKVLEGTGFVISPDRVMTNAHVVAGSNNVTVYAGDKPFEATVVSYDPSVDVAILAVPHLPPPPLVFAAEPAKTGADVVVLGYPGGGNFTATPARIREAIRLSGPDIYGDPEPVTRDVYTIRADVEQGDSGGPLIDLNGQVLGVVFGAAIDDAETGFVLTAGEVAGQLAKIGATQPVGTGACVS
Active calls of the source: *; ? = inconclusive; . = no result given; + = active, no number.

SMILES	PriA SSB inh	UGM FP inh	PrP UTR inh	FadD28 FP inh	PrPC surface inh	Rv3671c protease
O=C(NCCNc1cc(Nc2ccccn2)ncn1)c1cccc(Cl)c1	-5	.	.	.	.	.
COc1ccc2sc(N(CCN3CCOCC3)C(=O)c3cccc(SC)c3)nc2c1	1	.	.	.	.	.
Oc1ccc(CNc2ccccc2)c2cccnc12	-16	-1	7	0	.	-6
CS(=O)(=O)c1ccc(CC(=O)Nc2nnc(-c3ccccc3Cl)o2)cc1	-7	.	.	.	.	.
Cc1cc(N)nc(Nc2ccccc2C)n1	-9	.	.	.	.	.
CCCN1CCCc2cc(CCNC(=O)c3cc(Cl)ccc3OC)ccc21	66*	.	.	.	.	.
Cc1ccc(C(=O)NCc2nnc(SCC(=O)N3CCc4ccccc43)n2-c2ccc(F)cc2)cc1[N+](=O)[O-]	-7	.	.	.	.	.
CSc1ccc(-c2sc(Nc3ccccc3)n[n+]2-c2ccccc2)cc1	3	0	-11	-3	.	-15
CCCN1CCCc2cc(CCNC(=O)CC)ccc21	52	.	.	.	.	.
CCCCOc1[nH]c2nc(-c3ccco3)n(Cc3ccco3)c(=N)c2c1C#N	5	3	-13	11*	-1	10
COc1ccc(-n2ccnc2SCC(=O)Nc2ccc(Cl)cc2)cc1	49*	.	.	.	.	.
O=c1oc(-c2ccc(O)c(O)c2)cc2cc(O)cc(O)c12	-9	.	-50	12*	-6	-11
Cc1ccc(C)c2sc(N(Cc3ccccn3)C(=O)CCCS(=O)(=O)Cc3ccccc3)nc12	-5	.	.	.	.	.
Nn1c(SCc2ccccc2)nnc1-c1ccccn1	45*	-1	-45	-1	-4	-2
CN(C)S(=O)(=O)c1ccc(C(O)=C2C(=O)C(=O)N(CCN3CCCCC3)C2c2cccnc2)cc1 (centres undefined)	-9	.	.	.	.	.
Cn1c(=O)oc2ccc(S(=O)(=O)NCCc3ccsc3)cc21	-27	.	.	.	.	.
C=CCSc1ncc(-c2ccc(OC)cc2)n1-c1cccc(Cl)c1	32*	.	.	.	.	.
O=C(CSc1cccc2cccnc12)N1CCc2ccccc2C1	91*	.	.	.	.	.
CC(=O)Nc1cccc(NC(=O)C(=O)NCCN2CCC(O)CC2)c1	-10	.	.	.	.	.
CC(C)C(=O)Nc1ccc(S(=O)(=O)NCCc2ccc3c(c2)CCCN3C)cc1	-8	.	.	.	.	.
COc1cc(/C=N/NC(=O)CC#N)ccc1OCc1ccccc1	+	.	.	.	.	.
COc1ccc(C(=O)NCc2ccc(C(=O)c3ccsc3)s2)cc1F	-18	.	.	.	.	.
COc1ccc(OC)c(NC(=O)c2cc(-c3ccco3)nc3c2c(C)nn3C2CCS(=O)(=O)C2)c1 (centres undefined)	7	.	.	.	.	.
COc1ccc(F)cc1S(=O)(=O)NCCC1=CCCCC1	-28	.	.	.	.	.
COC(=O)NN=Cc1ccc(OC/C=C/c2ccccc2)c(OC)c1	1	.	.	.	.	.
SMILES	PriA SSB inh	UGM FP inh	PrP UTR inh	FadD28 FP inh	PrPC surface inh	Rv3671c protease
Cc1ccc([N+](=O)[O-])cc1S(=O)(=O)Nc1ccc(-c2cn3c(n2)SCC3)cc1	39*	.	.	.	.	.
O=C(Nc1nc(-c2ccccn2)cs1)c1cc(S(=O)(=O)N2CCOCC2)c(Cl)cc1Cl	76*	.	.	.	.	.
COc1cc(/C=C2\SC(=O)N(Cc3ccc(Cl)cc3)C2=O)cc([N+](=O)[O-])c1O	27	.	-25	24*	1	.
COc1ccc(OC)c(Nc2nc(CC(=O)NCCc3c[nH]c4ccccc34)cs2)c1	16*	.	.	.	.	.
NNc1nc2c(F)cccc2s1	-5	1	-32	0	-10	19
CCOC(=O)N1CCC(c2cc(=O)n3[nH]c(C)c(-c4ccc(F)cc4)c3n2)CC1	55*	0	-22	1	1	7
CC1CCc2oc3c(cc(NS(=O)(=O)c4ccc(Br)cc4)c4ccccc43)c2C1 (centres undefined)	37*	.	.	.	.	.
Cn1c(-c2ccccc2F)cc2onc(-c3ccccc3)c2c1=O	-25	0	-5	-1	-5	-5
NCCOc1ccc(-c2ccccn2)nn1	154*	.	.	.	.	.
O=C(NCCn1nc(C2CC2)n(-c2ccccc2)c1=O)NCc1cccc2ccccc12	-1	.	.	.	.	.
COc1ccc(S(=O)(=O)Nc2cccc3c2O[C@H](CN(C)C(=O)NC(C)C)[C@@H](C)CN([C@H](C)CO)C3=O)cc1	99*	1	-22	-1	-2	5
OCc1ccnc2c(O)cccc12	87*	0	-13	-1	-8	2
CO/N=C/c1ccc(N2CCOCC2)c([N+](=O)[O-])c1	.	1	-18	1	-4	9
O=C(c1cnn2c(-c3ccc(Cl)cc3)ccnc12)N1CCN(c2ccccn2)CC1	4	.	.	.	.	.
COC(=O)C1=CC(C(=O)c2cccs2)=NN(c2ccc(OC)cc2)C1C(=O)OC (centres undefined)	39*	21*	-11	-7	3	0
O=[N+]([O-])c1ccc(N2CCCC2)cc1N1CCN(c2ccccc2)CC1	84*	.	.	.	.	.
COc1ccccc1-c1nc(C#N)c(N2CCN(Cc3ccccc3)CC2)o1	41*	0	-11	0	7	-7
CCOC(=O)C1C(=O)C=C(c2ccc(OC)cc2)CC1c1ccc([N+](=O)[O-])cc1 (centres undefined)	-2	.	.	.	.	.
CCCN1CCCc2cc(CCNS(C)(=O)=O)ccc21	70*	.	.	.	.	.
CCc1cccc2c(C(=O)COC(=O)c3c(C)noc3C)c[nH]c12	-10	1	-22	1	4	-3
Cc1ccc(S(=O)(=O)CCc2nnc(NC(=O)c3ccccn3)s2)cc1	85*	0	-24	-1	.	-12
Cc1ccc(SCCC(=O)Nc2nnc(-c3ccccn3)o2)cc1	10	.	.	.	.	.
O=C(COc1ccccc1)Nc1ccccc1-c1nc2ccccc2[nH]c1=O	-15	.	.	.	.	.
COc1ccc(C=NNc2cc(N3CCCC3)nc(N3CCCC3)n2)cc1	49*	.	.	.	.	.
CCOc1ccc(/C=C2\SC(=S)N(CCCC(=O)NCCCN3CCOCC3)C2=O)cc1	19	0	81*	0	-4	-7
SMILES	PriA SSB inh	UGM FP inh	PrP UTR inh	FadD28 FP inh	PrPC surface inh	Rv3671c protease
Cc1ccc(OCc2nc(-c3ccccn3)no2)cc1	-7	0	-79	?	3	2
O=C(O)c1cccc(N/N=C/c2ccc(OC(F)(F)F)cc2)c1	.	1	44	?	-1	-3
Cc1ccc(S(=O)(=O)NCC(=O)NCC(O)Cn2c3ccccc3c3ccccc32)cc1 (centres undefined)	-11	.	.	.	.	.
O=C(CF)NC(Nc1cccc2cccnc12)C(Cl)(Cl)Cl (centres undefined)	73*	2	-17	-2	-4	2
O=C(NCc1ccnc(-c2ccco2)c1)c1cccc(Cl)c1	13	.	.	.	.	.
O=C1c2ccccc2-c2onc3c(N4CCN(CCO)CC4)cc(N4CCN(C(=O)c5ccco5)CC4)c1c23	80*	0	4	1	-69	3
